In the library only some 11% were active in any assay of this set; here they are far more common.
HPGD block = inhibitors of human 15-hydroxyprostaglandin dehydrogenase (HPGD); AID 894; Potency, µM, actives largely listed as inhibitors; purified HPGD, NADH fluorescence kinetic, PGE2 substrate; actives 4.3% (n = 150,000)
Target sequence (P15428 whole entry, looked up): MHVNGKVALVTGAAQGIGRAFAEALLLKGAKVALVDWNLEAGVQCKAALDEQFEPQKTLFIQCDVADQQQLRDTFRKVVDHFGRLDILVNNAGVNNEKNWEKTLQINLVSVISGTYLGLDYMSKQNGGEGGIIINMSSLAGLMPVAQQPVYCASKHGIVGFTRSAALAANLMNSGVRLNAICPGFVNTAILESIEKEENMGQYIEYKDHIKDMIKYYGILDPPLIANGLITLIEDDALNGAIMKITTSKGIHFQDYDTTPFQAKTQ
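NADH formation kinetics: reaction with 30 uM PGE2 and 1 mM NAD+ (final), 20 nM enzyme, Tris-HCl pH 8 with Tween 20, after 15 min compound preincubation at room temperature. Fluorescence change, last versus first of five reads.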
PNC inhibitor = blocks assembly of the perinucleolar compartment; PC3M PTB-GFP, PNC prevalence imaging, 16 h; hits give low values; actives 3.1% (n = 140,000); activity change (PNC), negative = inhibition, % at 10 µM;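 active = readout at or below -70, meaning at least 70% loss of cells showing the perinucleolar compartment, a nuclear body marking cancer cells; inconclusive = readout between -30 and a set limit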
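Compounds are pinned in duplicate onto adhered PC3M cells stably expressing GFP-tagged PTB and incubated 16 h at 37 C. Cells are then fixed, nuclei stained with Hoechst, and PNC-positive cells counted.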
IMPase cell inh = membrane-permeable compound that blocks inositol monophosphatase | P97697 | CHO-M1 cells, IP1 accumulation, HTRF TR-FRET ratio | inhibition (IP1 accumulation), % at 46.1 µM | 120,000 tested, under 10 active; active = well fitted curve in the direction sought with a large enough effect in the signal ratio, not every such curve was filed as active; inconclusive = small, poorly fitted or top-dose-only effect, or a change in a side signal; inactive = no such curve, though single readings can be large or run the other way; the % refers to the signal ratio;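 note: cells stimulated with carbachol in lithium chloride buffer; higher means more IMPase inhibition seen as more IP1 and lower FRET ratio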
Target sequence (P97697 whole entry, looked up): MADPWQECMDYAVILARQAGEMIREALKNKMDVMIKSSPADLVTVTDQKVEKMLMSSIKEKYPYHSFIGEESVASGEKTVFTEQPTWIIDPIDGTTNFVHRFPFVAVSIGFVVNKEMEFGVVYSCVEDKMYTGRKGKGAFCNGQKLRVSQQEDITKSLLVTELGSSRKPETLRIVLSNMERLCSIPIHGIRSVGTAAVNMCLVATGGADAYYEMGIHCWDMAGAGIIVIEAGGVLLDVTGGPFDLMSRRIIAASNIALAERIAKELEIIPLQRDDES
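CHO-M1 cells (CHO stably expressing M1 receptor), compound up to 46 uM final, stimulated with carbachol (50 uM as added) in buffer with 50mM LiCl, pH 7.4, 30 min at 37C. Cytosolic IP1 read by TR-FRET; AC50 from Hill fits.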
ALDH1A1 inh = inhibitors of human aldehyde dehydrogenase 1A1; actives 7.3% (n = 220,000); AID 1030; Purified ALDH1A1, NADH fluorescence, propionaldehyde substrate; Potency, µM (highest dose often 75.3 µM), actives largely listed as inhibitors
IMPase Li inh = IMPase inhibition in cells with lithium potentiation | CHO-M1 cells, IP1 TR-FRET (IP-One), carbachol + lithium | Potency, µM (titrated, usually from 59.4 µM), usual class: inhibitors | actives 0.35% (n = 210,000) | AID 1457; active = well fitted inhibition curve with a large enough effect; inconclusive = small, poorly fitted or top-dose-only effect; inactive = no such curve, though single readings can be large or run the other way;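 note: IP1 builds up when IMPase is blocked and the TR-FRET signal falls; nearly all actives have a fitted effect of over 50% in size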
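Lithium-sensitised IP1 accumulation assay; M1-expressing CHO cells treated 30 min at 37C with compound. Competitive antibody detection by time-resolved FRET followed a 10 min room-temperature lysis step.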
A number is an active result; – = inactive; ? = inconclusive; · = not tested or not shown; [ ] = another dose, or the depositor's remark. Unless noted, calls come from the whole dose curve; as a rule, active = well fitted inhibition curve with a large enough effect (not every such curve was filed as active); inconclusive = small, poorly fitted or top-dose-only effect, or another doubt; inactive = no such curve, though single readings can be large or run the other way.

SMILES | HPGD block | PNC inhibitor | IMPase cell inh | ALDH1A1 inh | IMPase Li inh
O=C1C=CC2=C3c4cc(O)c(O)cc4C[C@@]3(O)COC2=C1 | 11µM | · | · | – | –
O=C(CCn1nc(-c2ccccc2)c2ccccc2c1=O)NCC1CCCO1 (stereo not given) | 28.2µM | – | – | ? | –
CCOC(=O)OCC1OC(CCc2ccccc2)CCC1Oc1ccc(OC)cc1 (stereo not given) | · | · | · | –[13.5 µM] | ·
Cc1cc(C(=S)N2CCOCC2)c(C)n1-c1ccc(F)cc1 | · | · | · | 2.8µM | –
CC(C)Cn1c(-c2ccc(F)cc2)n[nH]c1=S | 28µM | – | – | ? | –
O=C(O)CNC(=S)N(Cc1ccccc1)Cc1cccnc1 | · | · | · | – | –
COc1ccc([C@H]2c3cc(OC)c(OC)cc3C[C@@H](C)[C@@H]2C)cc1OC | – | · | · | – | –
CCCCc1nc2c(c3c1CC(C)OC3)CN(CCC(C)C)CC2 (stereo not given) | · | · | · | –[13.5 µM] | ·
COc1ccccc1NC(=O)c1cnc(Nc2ccccc2OC)c2ccccc12 | ? | -85.6 | · | ? | –
COc1ccc(CCNC(=O)CCC2COc3ccccc3O2)cc1OC (stereo not given) | – | – | – | 13µM | –
Cc1nc(C)c(Oc2cccc(C(F)(F)F)c2)c(=O)[nH]1 | · | · | · | – | ·
COc1ccc(CN(Cc2cccnc2)C(=S)NCCc2ccccc2)cc1OC | – | -106 | – | ? | –
O=C(OC1CCOC1=O)c1ccc(N2CCCC2)c([N+](=O)[O-])c1 (stereo not given) | · | · | · | 14.1µM | –
Cc1cccc(N2CCN(C(=O)CN3CCOc4ccccc43)CC2C)c1 (stereo not given) | – | – | – | ? | –
Cc1ccsc1/C=C1\SC(N2CC(C)OC(C)C2)=NC1=O (stereo not given) | – | – | · | 18µM | –
O=C(NCc1cccs1)c1ccccc1F | 20µM | – | – | – | –
O=C(Oc1coc(CSc2ncccn2)cc1=O)c1ccco1 | · | · | · | – | –
CCCCN(CCCC)C(=O)c1nsnc1-c1ccccc1O | – | ? | – | – | –
CCOC(=O)c1ccc2c(c1)C1C=CCC1C(C(=O)O)N2 (stereo not given) | 15.8µM | – | – | 17.8µM | –
CC(=O)c1c(C)oc2c1C(=O)c1ccccc1C2=O | – | ? | – | – | –
O=c1[nH]sc2ccccc12 | · | · | · | ? | –
O=C(CCNc1ccc(Br)cc1)c1cccc([N+](=O)[O-])c1 | · | · | · | 0.63µM | –
O=c1cnc2cnc(N3CCOCC3)nc2n1C[C@H]1CCCO1 | ? | · | · | ? | –
OCCC1CN(Cc2cc3c(cc2Cl)OCO3)CCN1C1CCCCC1 (stereo not given) | · | · | · | – | –
CC[N+]1(C)CCC(=C2c3ccccc3CC(=O)c3sccc32)CC1 (stereo not given) | – | – | – | – | –
SMILES | HPGD block | PNC inhibitor | IMPase cell inh | ALDH1A1 inh | IMPase Li inh
COc1ccc(CNC(=O)C(c2ccncc2)N(C(=O)Cc2cccs2)c2ccccc2)cc1 (stereo not given) | – | – | · | – | –
COCCCNC(=O)c1ccccc1Oc1ccccc1 | – | ? | – | – | –
CN1C(=O)c2cccc3c(S(=O)(=O)NCc4ccco4)ccc1c23 | – | – | – | 14µM | –
CN1CCN(c2ccc([N+](=O)[O-])cc2/C=N/NC(=O)c2cccc([N+](=O)[O-])c2)CC1 | – | – | · | 20µM | –
COC(=O)c1ccc(NC(=O)CSc2ccccn2)cc1 | 11µM | ? | – | ? | –
COc1ccccc1CNC(=O)c1cccs1 | 16µM | – | – | – | –
CCC1(C)Nc2ccccc2C(=O)N1O (stereo not given) | 25µM | – | – | – | –
CCOC(=O)N/N=C1/C[C@@H](O)[C@@H](O)[C@@H]2[C@@H]3C(=O)N(c4cccc(Oc5ccccc5)c4)C(=O)[C@H]3CC[C@H]12 | · | · | · | –[13.5 µM] | ·
O=C(c1cccc([N+](=O)[O-])c1)N1CCOCC1 | – | – | · | – | –
COc1ccc(C(=O)NCc2ccccc2OC)c(OC)c1 | 28µM | – | – | ? | –
Cc1ccc(S(=O)(=O)CCc2nnc(N)s2)cc1 | – | – | – | – | –
O=C1C2C3C=CC(C4CC34)C2C(=O)N1/N=C/c1ccc(-c2ccc(Cl)cc2[N+](=O)[O-])o1 (stereo not given) | ? | ? | – | ? | –
Nc1nc(SCC(=O)Nc2cc(C(F)(F)F)ccc2N2CCOCC2)n[nH]1 | · | · | · | 22µM | ?
C=CCn1c(C)cc(C(=O)CSc2nc3ccccc3c(=O)[nH]2)c1C | 2.8µM | – | – | ? | ?
Cn1c(=O)c2[nH]c(CCCCc3nc4c([nH]3)c(=O)n(C)c(=S)n4C)nc2n(C)c1=S | – | · | · | –[13.5 µM] | –
O=C(CN1CCN(c2ccc(F)cc2)CC1)Nc1nnc(-c2ccccc2)s1 | – | ? | – | 28µM | 11µM
COc1ccc(NC(=O)CC2SC(N)=NC2=O)c([N+](=O)[O-])c1 (stereo not given) | · | · | · | 25µM | –
Cc1cccc(N2CCN(S(=O)(=O)c3c(C)nc4scc(C)n4c3=O)CC2)c1C | · | · | – | · | ·
COc1ccc(-n2c(O)c(/C=N/NS(=O)(=O)c3ccc(C)c([N+](=O)[O-])c3)c3ccccc3c2=O)cc1OC | · | · | · | ? | –
CCCCc1ccc(NC(=O)C2CCCO2)cc1 (stereo not given) | 16µM | – | – | – | –
O=C(c1ccc(Cl)c(F)c1F)N1CCCC1 | 20µM | – | – | – | –
C/C(=N\O)C(C)Oc1ccc(Cl)cc1 (stereo not given) | · | · | · | – | –
O=c1c(Cl)c(N2CCN(c3ccc(F)cc3)CC2)cnn1C12CC3CC(CC(C3)C1)C2 | – | – | – | ? | –
Cc1ccc(NC(=O)CN(C)C2CCCCC2)cc1Br | · | · | · | 28.2µM | –
CS(=O)(=O)N1CCC2(CCCN(c3cccc(-c4ccccc4)c3)C2)CC1 | – | · | · | – | –
SMILES | HPGD block | PNC inhibitor | IMPase cell inh | ALDH1A1 inh | IMPase Li inh
Cc1ccccc1C(=O)OC1OC(=O)C(Cl)=C1N1CCOCC1 (stereo not given) | – | ? | · | – | –
CCn1c(C(=O)NCc2ccccn2)cc2sccc21 | 18µM | – | – | – | –
CCOC(=O)N1CCC2(CC1)C(C#N)=C(N)Oc1n[nH]c(C)c12 | – | – | – | ? | –
Cc1occc1C(=O)Nc1ccc(S(=O)(=O)N2CCCC2)cc1 | – | – | – | ? | –
O=C(Nc1ccc(Cl)c(Cl)c1)OCCNC(=O)c1cccc(Cl)c1 | – | – | – | – | –
O=C1NC(=O)/C(=C\c2ccc(Oc3ccc([N+](=O)[O-])cn3)cc2)S1 | 12.6µM | – | – | ? | –
Nc1cnn(Cc2ccccc2F)c1 | · | · | · | 14µM | –
O=C(CC(SCCO)c1ccc(F)cc1)c1ccco1 (stereo not given) | – | – | – | 28µM | –
COc1cccc(-n2cnnn2)c1 | – | – | – | – | –
CCc1ccc(-n2c(CCC(=O)O)ccc2-c2ccc(F)cc2)cc1 | · | · | – | · | ·

Bioassay records deposited in PubChem BioAssay by National Center for Advancing Translational Sciences (NCATS).
